# Laboratory results: PubChem BioAssay AID504462 (Sanford-Burnham Center for Chemical Genomics, 2011)
# About 1,700 (0.5%) of roughly 340,000 compounds were called active. This excerpt belongs to a sample that is enriched for actives. A number with no mark means an inactive call. Cut-off read from the data, not from the text of the source: active = inhibition above about 40%; inactive = the rest.
# Target: Cysteine protease ATG4B (Homo sapiens) (UniProt Q9Y4P1)
# Assay: blockers of ATG4B cysteine protease activity – biochemical, fluorescence, uHTS, primary screen (AID 504462)
# Conditions: ATG4B cleavage of LC3-PLA2, NBD-HPC fluorescence, 1 h; at 8.33 µM; hits give high values
# Chain of Cysteine protease ATG4B (Homo sapiens) (Q9Y4P1 whole entry, looked up): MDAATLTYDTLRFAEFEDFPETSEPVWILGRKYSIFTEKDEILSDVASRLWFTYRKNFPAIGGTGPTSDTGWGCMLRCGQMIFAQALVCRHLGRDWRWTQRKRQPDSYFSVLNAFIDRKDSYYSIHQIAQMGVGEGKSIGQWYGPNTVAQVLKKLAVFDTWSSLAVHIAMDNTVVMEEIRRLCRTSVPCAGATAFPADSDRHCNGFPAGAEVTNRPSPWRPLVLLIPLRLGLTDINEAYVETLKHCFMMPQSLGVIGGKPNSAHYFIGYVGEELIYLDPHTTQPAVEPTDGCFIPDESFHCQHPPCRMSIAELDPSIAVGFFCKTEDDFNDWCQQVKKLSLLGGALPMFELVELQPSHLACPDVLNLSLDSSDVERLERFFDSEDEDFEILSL
row,Compound,inhibition
1,CC(Cc1ccccc1)NCCC(c1ccccc1)c1ccccc1 (stereo not given),-1.23%
2,COC(=O)COc1cc(C)cc2oc(=O)c3c(c12)CCCC3,-8.24%
3,CCOC(=O)C1(CCc2ccccc2)CCN(Cc2ccco2)CC1,-6.2%
4,CCN1CCN(C(=O)Cc2coc3cc(C)cc(C)c23)CC1,-5.73%
5,Cc1cc(OCc2cc(C(=O)O)oc2C)c2c3c(c(=O)oc2c1)CCCC3,48.7% (active)
